{"source": "PubChem BioAssay (NCI)", "key": {"[1]": {"experiment": "NCI Yeast Anticancer Drug Screen. Data for the rad52 strain (AID 147);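 also: 0% = growth of vehicle-treated control cultures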", "conditions": "S. cerevisiae rad52 mutant growth inhibition, active compounds read high", "how_it_was_run": "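Measured: yeast growth inhibition. System: strain with a defined DNA damage repair alteration. Reference: vehicle-treated control cultures.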"}, "[2]": {"experiment": "NCI Yeast Anticancer Drug Screen. Data for the rad50EPP+ strain (AID 151);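 also: 0% = growth of vehicle-treated control cultures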", "conditions": "S. cerevisiae rad50 mutant strain, active compounds read high", "how_it_was_run": "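One strain with a rad50 alteration (rad50EPP+) was compound-treated, its growth then compared to that of vehicle controls.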"}, "[3]": {"experiment": "NCI Yeast Anticancer Drug Screen. Data for the mgt1 strain (AID 153)", "conditions": "S. cerevisiae mgt1 mutant growth inhibition, active compounds read high", "how_it_was_run": "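After exposure of the mgt1 yeast mutant to compound, growth was measured and reported as inhibition compared with vehicle controls.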"}, "[4]": {"experiment": "NCI Yeast Anticancer Drug Screen. Data for the rad50 strain (AID 155);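 also: 0% = growth of vehicle-only cultures of the same strain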", "conditions": "S. cerevisiae rad50 strain growth inhibition, active compounds read high", "how_it_was_run": "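DNA repair mutant yeast, compound exposure, growth read-out; inhibition is taken relative to vehicle.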"}, "[5]": {"experiment": "NCI Yeast Anticancer Drug Screen. Data for the mec2-1 strain (AID 157)", "conditions": "S. cerevisiae mec2-1 strain, active compounds read high", "how_it_was_run": "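Test agents were screened against the mec2-1 yeast strain, with defined DNA repair or cell cycle alteration. Growth was scored as inhibition against vehicle-only controls.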"}, "[6]": {"experiment": "NCI Yeast Anticancer Drug Screen. Data for the rad14 strain (AID 159);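 also: 0% = growth of vehicle-treated control cultures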", "conditions": "S. cerevisiae rad14 strain growth inhibition, active compounds read high", "how_it_was_run": "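DNA repair-defective yeast, compound-exposed; % growth inhibition derived by comparison with vehicle-treated controls.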"}, "[7]": {"experiment": "NCI Yeast Anticancer Drug Screen. Data for the sgs1 mgt1 strain (AID 161);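 also: 0% = growth of cultures given vehicle only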", "conditions": "S. cerevisiae sgs1 mgt1 strain, active compounds read high", "how_it_was_run": "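Genetically altered yeast, compound exposure, growth inhibition relative to vehicle.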"}, "[8]": {"experiment": "NCI Yeast Anticancer Drug Screen. Data for the cln2 rad14 strain (AID 165);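 also: 0% = growth equal to vehicle treated cultures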", "conditions": "S. cerevisiae cln2 rad14 strain, active compounds read high", "how_it_was_run": "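Growth of compound-exposed yeast (cln2 rad14 genotype) measured and expressed as inhibition relative to vehicle.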"}, "[9]": {"experiment": "NCI Yeast Anticancer Drug Screen. Data for the bub3 strain (AID 167)", "conditions": "S. cerevisiae bub3 mutant strain, active compounds read high", "how_it_was_run": "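In this screen, a yeast mutant lacking normal mitotic checkpoint function is challenged with compound. Relative growth versus vehicle gives the inhibition value.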"}, "[10]": {"experiment": "NCI Yeast Anticancer Drug Screen. Data for the wt2 strain (AID 169);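 also: 0% = growth of vehicle-treated yeast cultures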", "conditions": "S. cerevisiae wt2 strain growth inhibition, active compounds read high", "how_it_was_run": "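Genetically defined yeast strains from a DNA-repair/cell-cycle panel were used. Compound-exposed yeast growth was measured, and the inhibition was calculated relative to vehicle treatment.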"}, "[11]": {"experiment": "NCI Yeast Anticancer Drug Screen. Data for the mlh1 strain (AID 171);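 also: 0% = growth of vehicle-treated control cultures of the same strain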", "conditions": "S. cerevisiae mlh1 strain growth inhibition, active compounds read high", "how_it_was_run": "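Here the genetically defined yeast mutant is grown with each compound, and the extent to which its growth falls below that of vehicle-exposed cells is reported.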"}, "[12]": {"experiment": "NCI Yeast Anticancer Drug Screen. Data for the sgs1 strain (AID 173);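 also: 0% = growth of vehicle-only control cultures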", "conditions": "S. cerevisiae sgs1 mutant, active compounds read high", "how_it_was_run": "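Relative growth inhibition, referenced to vehicle, was determined in a yeast strain with a defined alteration affecting DNA damage repair or cell cycle control after compound exposure.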"}, "[13]": {"experiment": "NCI Yeast Anticancer Drug Screen. Data for the mlh1 rad18 strain (AID 175)", "conditions": "S. cerevisiae mlh1 rad18 strain growth inhibition, active compounds read high", "how_it_was_run": "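In this whole-cell yeast screen, a strain with altered DNA damage repair is challenged with compound, and its growth is measured against matched vehicle-treated controls.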"}, "[14]": {"experiment": "NCI Yeast Anticancer Drug Screen. Data for the rad18 strain (AID 177)", "conditions": "S. cerevisiae rad18 mutant growth inhibition, active compounds read high", "how_it_was_run": "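Screen uses a yeast strain with a defined lesion in DNA damage repair; compound effect is read as loss of growth compared to untreated vehicle cultures.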"}, "[15]": {"conditions": "at 5.0 µM (retest, dose inferred, filed as 0.5)"}, "[16]": {"conditions": "at 50.0 µM (retest, dose inferred, filed as 5.0)"}}, "note": "The panel holds about 79,000 compounds, 15% with a hit somewhere; the sample as a whole holds those more often. A number with no mark means an inactive call. Active and inactive are the calls of the source. Rule as the data show it: active = growth inhibition above about 70%; inactive = the rest.", "data": [{"smiles": "CCCCCCCC/C=C\\CCCCCCCCN", "values": [{"measurement": "growth inhibition", "setting": "[1]; at 1.2 µM", "value": 4, "unit": "%"}, {"measurement": "growth inhibition", "setting": "[1]; at 3.7 µM", "value": 0, "unit": "%"}, {"measurement": "growth inhibition", "setting": "[1]; at 11.0 µM", "value": -10, "unit": "%"}, {"measurement": "growth inhibition", "setting": "[1]; at 33.0 µM", "value": "98% (active)"}, {"measurement": "growth inhibition", "setting": "[1]; at 100.0 µM", "value": "97% (active)"}, {"measurement": "growth inhibition", "setting": "[2]; at 1.2 µM", "value": 17, "unit": "%"}, {"measurement": "growth inhibition", "setting": "[2]; at 3.7 µM", "value": 21, "unit": "%"}, {"measurement": "growth inhibition", "setting": "[2]; at 11.0 µM", "value": 21, "unit": "%"}, {"measurement": "growth inhibition", "setting": "[2]; at 33.0 µM", "value": "96% (active)"}, {"measurement": "growth inhibition", "setting": "[2]; at 100.0 µM", "value": "97% (active)"}, {"measurement": "growth inhibition", "setting": "[3]; at 1.2 µM", "value": 18, "unit": "%"}, {"measurement": "growth inhibition", "setting": "[3]; at 3.7 µM", "value": 30, "unit": "%"}, {"measurement": "growth inhibition", "setting": "[3]; at 11.0 µM", "value": 22, "unit": "%"}, {"measurement": "growth inhibition", "setting": "[3]; at 33.0 µM", "value": "99% (active)"}, {"measurement": "growth inhibition", "setting": "[3]; at 100.0 µM", "value": "98% (active)"}, {"measurement": "growth inhibition", "setting": "[4]; at 1.2 µM", "value": -1, "unit": "%"}, {"measurement": "growth inhibition", "setting": "[4]; at 3.7 µM", "value": -7, "unit": "%"}, {"measurement": "growth inhibition", "setting": "[4]; [15]", "value": 30, "unit": "%"}, {"measurement": "growth inhibition", "setting": "[4]; at 11.0 µM", "value": -15, "unit": "%"}, {"measurement": "growth inhibition", "setting": "[4]; at 33.0 µM", "value": "96% (active)"}, {"measurement": "growth inhibition", "setting": "[4]; [16]", "value": 64, "unit": "%"}, {"measurement": "growth inhibition", "setting": "[4]; at 50.0 µM", "value": "91.2% (active)"}, {"measurement": "growth inhibition", "setting": "[4]; at 100.0 µM", "value": "96% (active)"}, {"measurement": "growth inhibition", "setting": "[5]; at 1.2 µM", "value": 1, "unit": "%"}, {"measurement": "growth inhibition", "setting": "[5]; at 3.7 µM", "value": 15, "unit": "%"}, {"measurement": "growth inhibition", "setting": "[5]; [15]", "value": 45, "unit": "%"}, {"measurement": "growth inhibition", "setting": "[5]; at 11.0 µM", "value": -18, "unit": "%"}, {"measurement": "growth inhibition", "setting": "[5]; at 33.0 µM", "value": "98% (active)"}, {"measurement": "growth inhibition", "setting": "[5]; [16]", "value": 30, "unit": "%"}, {"measurement": "growth inhibition", "setting": "[5]; at 50.0 µM", "value": "92.5% (active)"}, {"measurement": "growth inhibition", "setting": "[5]; at 100.0 µM", "value": "98% (active)"}, {"measurement": "growth inhibition", "setting": "[6]; at 1.2 µM", "value": -22, "unit": "%"}, {"measurement": "growth inhibition", "setting": "[6]; at 3.7 µM", "value": -21, "unit": "%"}, {"measurement": "growth inhibition", "setting": "[6]; at 11.0 µM", "value": -19, "unit": "%"}, {"measurement": "growth inhibition", "setting": "[6]; at 33.0 µM", "value": "97% (active)"}, {"measurement": "growth inhibition", "setting": "[6]; at 100.0 µM", "value": "97% (active)"}, {"measurement": "growth inhibition", "setting": "[7]; [15]", "value": -68, "unit": "%"}, {"measurement": "growth inhibition", "setting": "[7]; [16]", "value": "98% (active)"}, {"measurement": "growth inhibition", "setting": "[7]; at 50.0 µM", "value": "93% (active)"}, {"measurement": "growth inhibition", "setting": "[8]; [15]", "value": 42, "unit": "%"}, {"measurement": "growth inhibition", "setting": "[8]; [16]", "value": "96% (active)"}, {"measurement": "growth inhibition", "setting": "[8]; at 50.0 µM", "value": "90% (active)"}, {"measurement": "growth inhibition", "setting": "[9]; at 1.2 µM", "value": 0, "unit": "%"}, {"measurement": "growth inhibition", "setting": "[9]; at 3.7 µM", "value": 14, "unit": "%"}, {"measurement": "growth inhibition", "setting": "[9]; [15]", "value": -10, "unit": "%"}, {"measurement": "growth inhibition", "setting": "[9]; at 11.0 µM", "value": 14, "unit": "%"}, {"measurement": "growth inhibition", "setting": "[9]; at 33.0 µM", "value": "97% (active)"}, {"measurement": "growth inhibition", "setting": "[9]; [16]", "value": "97% (active)"}, {"measurement": "growth inhibition", "setting": "[9]; at 50.0 µM", "value": "91% (active)"}, {"measurement": "growth inhibition", "setting": "[9]; at 100.0 µM", "value": "96% (active)"}, {"measurement": "growth inhibition", "setting": "[10]; at 1.2 µM", "value": -7, "unit": "%"}, {"measurement": "growth inhibition", "setting": "[10]; at 3.7 µM", "value": -1, "unit": "%"}, {"measurement": "growth inhibition", "setting": "[10]; at 11.0 µM", "value": -24, "unit": "%"}, {"measurement": "growth inhibition", "setting": "[10]; at 33.0 µM", "value": "98% (active)"}, {"measurement": "growth inhibition", "setting": "[10]; at 100.0 µM", "value": "97% (active)"}, {"measurement": "growth inhibition", "setting": "[11]; at 1.2 µM", "value": -16, "unit": "%"}, {"measurement": "growth inhibition", "setting": "[11]; at 3.7 µM", "value": -16, "unit": "%"}, {"measurement": "growth inhibition", "setting": "[11]; at 11.0 µM", "value": -17, "unit": "%"}, {"measurement": "growth inhibition", "setting": "[11]; at 33.0 µM", "value": "97% (active)"}, {"measurement": "growth inhibition", "setting": "[11]; at 100.0 µM", "value": "97% (active)"}, {"measurement": "growth inhibition", "setting": "[12]; at 1.2 µM", "value": -3, "unit": "%"}, {"measurement": "growth inhibition", "setting": "[12]; at 3.7 µM", "value": -11, "unit": "%"}, {"measurement": "growth inhibition", "setting": "[12]; at 11.0 µM", "value": -15, "unit": "%"}, {"measurement": "growth inhibition", "setting": "[12]; at 33.0 µM", "value": "97% (active)"}, {"measurement": "growth inhibition", "setting": "[12]; at 100.0 µM", "value": "96% (active)"}, {"measurement": "growth inhibition", "setting": "[13]; [15]", "value": 26, "unit": "%"}, {"measurement": "growth inhibition", "setting": "[13]; [16]", "value": 27, "unit": "%"}, {"measurement": "growth inhibition", "setting": "[13]; at 50.0 µM", "value": "91.3% (active)"}, {"measurement": "growth inhibition", "setting": "[14]; at 1.2 µM", "value": -1, "unit": "%"}, {"measurement": "growth inhibition", "setting": "[14]; at 3.7 µM", "value": 7, "unit": "%"}, {"measurement": "growth inhibition", "setting": "[14]; at 11.0 µM", "value": -13, "unit": "%"}, {"measurement": "growth inhibition", "setting": "[14]; at 33.0 µM", "value": "97% (active)"}, {"measurement": "growth inhibition", "setting": "[14]; at 100.0 µM", "value": "97% (active)"}]}]}
